In publication PMC7862700, “An all-to-all approach to the identification of sequence-specific readers for epigenetic DNA modifications on cytosine” one finds binding signal data, which are given here for 1 sequence.

Holding throughout (test): DAPPL (digital affinity profiling via proximity ligation, sequencing); 10 mM Tris-HCl pH 7.5, 50 mM NaCl, 1 mM DTT, 4% glycerol, room temperature, 30 min; GST-TFs on glutathione beads, 16-mer random dsDNA library, 0.1% formaldehyde crosslink after washing; high values mean tight binding
Details in all cases: protein: recombinant; tags: N-terminal GST; dsDNA, one strand shown

Assay [1] concerns the target T1, ELK1 (Homo sapiens, UniProt P19419 1-428).
T1 sequence: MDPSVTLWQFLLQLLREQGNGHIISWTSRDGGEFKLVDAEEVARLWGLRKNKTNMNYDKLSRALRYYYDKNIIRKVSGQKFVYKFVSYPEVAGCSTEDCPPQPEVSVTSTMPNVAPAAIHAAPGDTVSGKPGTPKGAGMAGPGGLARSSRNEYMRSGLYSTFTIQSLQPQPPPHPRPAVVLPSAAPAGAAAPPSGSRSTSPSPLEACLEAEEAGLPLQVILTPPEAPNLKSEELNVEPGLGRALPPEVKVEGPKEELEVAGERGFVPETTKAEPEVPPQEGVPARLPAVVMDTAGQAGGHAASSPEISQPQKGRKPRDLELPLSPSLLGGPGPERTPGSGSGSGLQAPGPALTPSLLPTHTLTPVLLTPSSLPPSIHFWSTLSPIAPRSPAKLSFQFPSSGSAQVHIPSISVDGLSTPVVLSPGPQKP
In short, it runs like this: (§1)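 Sequencing on an Illumina NextSeq500 followed washing, crosslinking with 0.1% formaldehyde, proximity ligation (BsaI/T4 ligase, 1 h, 37 °C) and PCR amplification of pools that had been incubated for 30 min at room temperature with 200 nmole of a random double-stranded 16-mer DNA library in Tris/NaCl/DTT/glycerol buffer. Each pool held DNA-barcoded human transcription factors, expressed in yeast as GST fusions and captured on glutathione beads, plus a tag-only sample. Binding signal is a hexamer's read frequency for a factor divided by its frequency in the tag-only sample.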

In assay [2] the target is T2, GABPA (Homo sapiens, UniProt Q06546 1-454).
T2 sequence: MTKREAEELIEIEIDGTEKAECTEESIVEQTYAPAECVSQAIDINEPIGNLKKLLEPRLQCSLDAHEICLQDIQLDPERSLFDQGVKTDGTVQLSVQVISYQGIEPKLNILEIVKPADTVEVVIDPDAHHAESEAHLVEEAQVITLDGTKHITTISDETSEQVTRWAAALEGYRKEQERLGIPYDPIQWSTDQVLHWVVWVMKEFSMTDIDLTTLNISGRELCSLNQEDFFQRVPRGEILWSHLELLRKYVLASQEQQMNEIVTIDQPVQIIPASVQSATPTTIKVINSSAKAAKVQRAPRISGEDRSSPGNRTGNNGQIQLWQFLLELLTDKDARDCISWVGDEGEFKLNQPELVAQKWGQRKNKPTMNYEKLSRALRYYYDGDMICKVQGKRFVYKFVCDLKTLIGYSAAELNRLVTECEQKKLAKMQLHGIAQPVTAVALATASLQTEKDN
In short, it runs like this: as §1

Assay [3] deals with T3, ERG (Homo sapiens, UniProt P11308 1-479).
T3 sequence: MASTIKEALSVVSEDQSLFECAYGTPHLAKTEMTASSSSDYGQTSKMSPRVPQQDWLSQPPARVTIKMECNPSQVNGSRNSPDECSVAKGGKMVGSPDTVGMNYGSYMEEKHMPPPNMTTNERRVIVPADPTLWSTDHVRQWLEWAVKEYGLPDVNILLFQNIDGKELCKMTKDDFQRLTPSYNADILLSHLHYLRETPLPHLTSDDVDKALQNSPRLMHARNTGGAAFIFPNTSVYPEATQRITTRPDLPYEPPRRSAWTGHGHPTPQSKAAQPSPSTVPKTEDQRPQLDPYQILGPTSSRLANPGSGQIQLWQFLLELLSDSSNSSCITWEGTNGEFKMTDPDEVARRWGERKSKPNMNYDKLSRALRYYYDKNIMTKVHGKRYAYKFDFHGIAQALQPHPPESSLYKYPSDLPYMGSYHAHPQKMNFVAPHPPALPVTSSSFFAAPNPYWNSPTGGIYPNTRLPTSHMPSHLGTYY
In short, it runs like this: as §1

Assay [4] deals with ELF1 (Homo sapiens, UniProt P32519 1-619). In short, it runs like this: as §1
ELF1, sequence (P32519 whole entry): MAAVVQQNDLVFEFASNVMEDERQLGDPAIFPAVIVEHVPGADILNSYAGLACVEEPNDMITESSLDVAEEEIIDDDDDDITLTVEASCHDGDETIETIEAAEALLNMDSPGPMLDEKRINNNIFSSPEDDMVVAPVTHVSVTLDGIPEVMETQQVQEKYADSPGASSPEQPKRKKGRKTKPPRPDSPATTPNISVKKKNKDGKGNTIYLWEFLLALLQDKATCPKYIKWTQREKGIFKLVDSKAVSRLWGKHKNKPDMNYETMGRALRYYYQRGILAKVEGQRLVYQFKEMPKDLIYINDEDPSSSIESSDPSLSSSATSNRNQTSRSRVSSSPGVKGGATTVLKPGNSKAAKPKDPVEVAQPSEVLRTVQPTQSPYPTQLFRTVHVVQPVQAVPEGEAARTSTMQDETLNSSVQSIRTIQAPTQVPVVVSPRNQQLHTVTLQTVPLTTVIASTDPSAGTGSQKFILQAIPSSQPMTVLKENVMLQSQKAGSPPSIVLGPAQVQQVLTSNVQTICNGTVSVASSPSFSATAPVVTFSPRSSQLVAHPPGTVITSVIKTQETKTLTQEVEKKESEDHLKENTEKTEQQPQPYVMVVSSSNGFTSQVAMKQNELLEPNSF
In assay [5] the target is T4, EHF (Homo sapiens, UniProt Q9NZC4 1-300).
T4 sequence: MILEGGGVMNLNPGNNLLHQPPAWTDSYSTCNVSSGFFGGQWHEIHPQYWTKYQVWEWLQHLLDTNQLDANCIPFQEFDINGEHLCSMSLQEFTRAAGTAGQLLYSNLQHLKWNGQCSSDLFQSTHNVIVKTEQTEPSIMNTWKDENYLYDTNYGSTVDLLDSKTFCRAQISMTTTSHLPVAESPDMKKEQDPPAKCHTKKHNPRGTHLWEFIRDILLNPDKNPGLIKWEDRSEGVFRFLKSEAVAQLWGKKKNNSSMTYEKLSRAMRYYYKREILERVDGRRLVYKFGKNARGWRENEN
In short, it runs like this:
as §1

Assay [6] has as its target SPIB (Homo sapiens, UniProt Q01892 1-262). In short, it runs like this: as §1
Assay [7] concerns the target T5, ELK3 (Homo sapiens, UniProt P41970 1-407).
T5 sequence: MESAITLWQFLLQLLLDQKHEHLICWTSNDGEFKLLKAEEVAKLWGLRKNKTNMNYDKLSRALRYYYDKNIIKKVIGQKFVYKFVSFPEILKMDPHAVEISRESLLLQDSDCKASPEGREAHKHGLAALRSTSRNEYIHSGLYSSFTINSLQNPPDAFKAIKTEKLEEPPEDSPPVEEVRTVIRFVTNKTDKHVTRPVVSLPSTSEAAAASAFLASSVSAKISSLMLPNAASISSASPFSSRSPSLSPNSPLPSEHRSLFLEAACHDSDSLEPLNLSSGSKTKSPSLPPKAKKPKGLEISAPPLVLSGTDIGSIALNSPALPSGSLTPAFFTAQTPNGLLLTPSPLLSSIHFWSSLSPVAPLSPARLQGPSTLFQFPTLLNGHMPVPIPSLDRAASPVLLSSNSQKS
The method, boiled down: as §1

Assay [8] has as its target T6, SPIC (Homo sapiens, UniProt Q8N5J4 1-248).
T6 sequence: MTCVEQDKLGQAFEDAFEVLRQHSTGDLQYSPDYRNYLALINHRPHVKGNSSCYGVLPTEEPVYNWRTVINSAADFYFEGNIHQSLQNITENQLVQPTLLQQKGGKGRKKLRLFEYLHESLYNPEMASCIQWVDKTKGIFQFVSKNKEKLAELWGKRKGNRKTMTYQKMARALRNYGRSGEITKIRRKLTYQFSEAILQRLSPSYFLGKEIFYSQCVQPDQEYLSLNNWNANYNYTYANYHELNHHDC
In short, it runs like this:
as §1

The target of assay [9] is ELF4 (Homo sapiens, UniProt Q99607 1-663). The method, boiled down: as §1
ELF4, sequence (Q99607 whole entry): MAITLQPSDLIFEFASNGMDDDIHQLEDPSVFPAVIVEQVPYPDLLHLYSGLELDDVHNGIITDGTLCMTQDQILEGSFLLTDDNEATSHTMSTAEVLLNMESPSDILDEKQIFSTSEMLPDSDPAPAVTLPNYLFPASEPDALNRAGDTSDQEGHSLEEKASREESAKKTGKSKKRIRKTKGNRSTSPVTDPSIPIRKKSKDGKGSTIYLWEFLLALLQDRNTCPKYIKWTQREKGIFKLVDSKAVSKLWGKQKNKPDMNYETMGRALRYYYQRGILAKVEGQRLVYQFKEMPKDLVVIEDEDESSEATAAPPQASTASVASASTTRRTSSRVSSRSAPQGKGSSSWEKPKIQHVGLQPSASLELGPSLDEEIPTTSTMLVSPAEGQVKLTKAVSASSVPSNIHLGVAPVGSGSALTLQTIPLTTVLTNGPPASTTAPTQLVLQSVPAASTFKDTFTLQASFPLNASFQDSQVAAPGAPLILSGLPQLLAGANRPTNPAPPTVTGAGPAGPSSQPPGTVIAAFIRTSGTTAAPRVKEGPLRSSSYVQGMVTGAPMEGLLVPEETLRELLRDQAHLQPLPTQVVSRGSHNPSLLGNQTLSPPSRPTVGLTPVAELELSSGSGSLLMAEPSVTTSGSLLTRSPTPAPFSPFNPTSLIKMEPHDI

SPIB, sequence (Q01892 whole entry): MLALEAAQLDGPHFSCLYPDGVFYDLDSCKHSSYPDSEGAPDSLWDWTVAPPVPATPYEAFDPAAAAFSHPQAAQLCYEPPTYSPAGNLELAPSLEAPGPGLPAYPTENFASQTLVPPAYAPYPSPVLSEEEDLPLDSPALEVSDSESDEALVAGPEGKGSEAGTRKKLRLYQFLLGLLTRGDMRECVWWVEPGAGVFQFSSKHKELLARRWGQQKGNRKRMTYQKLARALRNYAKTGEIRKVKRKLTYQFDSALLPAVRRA

As for TTAGAT, the binding signal in assay [1] was 1.16 fold enrichment (6-mer frequency, TF over GST control); in assay [2], 1.06 fold enrichment (6-mer frequency, TF over GST control); in assay [3] it was 1.04 fold enrichment (6-mer frequency, TF over GST control); in assay [4], 1.03 fold enrichment (6-mer frequency, TF over GST control); in assay [5], 1.13 fold enrichment (6-mer frequency, TF over GST control); in assay [6], 1.05 fold enrichment (6-mer frequency, TF over GST control). For the same sequence, the binding signal was 1.09 fold enrichment (6-mer frequency, TF over GST control) in assay [7]; 1.04 fold enrichment (6-mer frequency, TF over GST control) in assay [8]; 1.12 fold enrichment (6-mer frequency, TF over GST control) in [9].
